The campaign covered roughly 5,500 compounds. About 2,000 (36%) were called active. Not shown: some 18% with an inconclusive outcome. This is one part of the list. Unmarked numbers belong to inactive results. No stated cut-off is given here; in the data, active means normalized growth mostly below about 0.91 (no sharp cut-off); inconclusive means no clear call, values can overlap the other calls; inactive means mostly above about 0.92.
Assay: chemical genetic growth profiling, strain panel (AID 1159580);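 further: tested at 20 µM; growth read once vehicle control cultures reached saturation at 30 °C; 1 = growth at the plate median or of vehicle wells; lower values mean less growth of the strain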
Conditions: growth OD
[1] = S. cerevisiae deletion strains, locus YDL101C, strain DUN1, hits give low values
[2] = S. cerevisiae deletion strains, locus YHR030C, strain SLT2, hits give low values
[3] = S. cerevisiae deletion strains, locus YAR019C, strain CDC15, hits give low values
[4] = S. cerevisiae deletion strains, locus YBL105C, strain PKC1, hits give low values
[5] = S. cerevisiae deletion strains, locus YBR135W, strain CKS1, hits give low values
[6] = S. cerevisiae deletion strains, locus YBR136W, strain MEC1, hits give low values
[7] = S. cerevisiae deletion strains, locus YBR160W, strain CDC28, hits give low values
[8] = S. cerevisiae deletion strains, locus YDL017W, strain CDC7, hits give low values
[9] = S. cerevisiae deletion strains, locus YDL028C, strain MPS1, hits give low values
[10] = S. cerevisiae deletion strains, locus YDL108W, strain KIN28, hits give low values
[11] = S. cerevisiae deletion strains, locus YDL132W, strain cdc53, hits give low values
[12] = S. cerevisiae deletion strains, locus YDL214C, strain PRR2, hits give low values
[13] = S. cerevisiae deletion strains, locus YDR052C, strain DBF4, hits give low values
[14] = S. cerevisiae deletion strains, locus YDR054C, strain cdc34, hits give low values
[15] = S. cerevisiae deletion strains, locus YDR226W, strain ADK1, hits give low values
[16] = S. cerevisiae deletion strains, locus YDR477W, strain SNF1, hits give low values
[17] = S. cerevisiae deletion strains, locus YER123W, strain YCK3, hits give low values
[18] = S. cerevisiae deletion strains, locus YER133W, strain GLC7, hits give low values
[19] = S. cerevisiae deletion strains, locus YFL009W, strain cdc4, hits give low values
[20] = S. cerevisiae deletion strains, locus YFL029C, strain CAK1, hits give low values
[21] = S. cerevisiae deletion strains, locus YFR003C, strain YPI1, hits give low values
[22] = S. cerevisiae deletion strains, locus YFR019W, strain FAB1, hits give low values
[23] = S. cerevisiae deletion strains, locus YFR028C, strain CDC14, hits give low values
[24] = S. cerevisiae deletion strains, locus YGR040W, strain KSS1, hits give low values
[25] = S. cerevisiae deletion strains, locus YGR052W, strain FMP48, hits give low values
[26] = S. cerevisiae deletion strains, locus YGR092W, strain DBF2, hits give low values
[27] = S. cerevisiae deletion strains, locus YHR079C, strain IRE1, hits give low values
[28] = S. cerevisiae deletion strains, locus YHR082C, strain KSP1, hits give low values
[29] = S. cerevisiae deletion strains, locus YHR205W, strain SCH9, hits give low values
[30] = S. cerevisiae deletion strains, locus YIL147C, strain SLN1, hits give low values
[31] = S. cerevisiae deletion strains, locus YJL095W, strain BCK1, hits give low values
[32] = S. cerevisiae deletion strains, locus YJL128C, strain PBS2, hits give low values
[33] = S. cerevisiae deletion strains, locus YJL157C, strain FAR1, hits give low values
[34] = S. cerevisiae deletion strains, locus YJR016C, strain ILV3, hits give low values
[35] = S. cerevisiae deletion strains, locus YJR066W, strain TOR1 (second series), hits give low values
[36] = S. cerevisiae deletion strains, locus YJR066W, strain TOR1, hits give low values
[37] = S. cerevisiae deletion strains, locus YKL048C, strain ELM1, hits give low values
[38] = S. cerevisiae deletion strains, locus YKL067W, strain YNK1, hits give low values
[39] = S. cerevisiae deletion strains, locus YKL101W, strain HSL1, hits give low values
[40] = S. cerevisiae deletion strains, locus YKL193C, strain SDS22, hits give low values
[41] = S. cerevisiae deletion strains, locus YKL203C, strain TOR2, hits give low values
[42] = S. cerevisiae deletion strains, locus YLR113W, strain HOG1, hits give low values
[43] = S. cerevisiae deletion strains, locus YLR133W, strain CKI1, hits give low values
[44] = S. cerevisiae deletion strains, locus YLR403W, strain SFP1, hits give low values
[45] = S. cerevisiae deletion strains, locus YML070W, strain DAK1, hits give low values
[46] = S. cerevisiae deletion strains, locus YMR001C, strain CDC5, hits give low values
[47] = S. cerevisiae deletion strains, locus YMR205C, strain PFK2 (second series), hits give low values
[48] = S. cerevisiae deletion strains, locus YMR277W, strain FCP1, hits give low values
[49] = S. cerevisiae deletion strains, locus YNL006W, strain LST8, hits give low values
[50] = S. cerevisiae deletion strains, locus YNL020C, strain ARK1, hits give low values
[51] = S. cerevisiae deletion strains, locus YNL161W, strain CBK1, hits give low values
[52] = S. cerevisiae deletion strains, locus YNL183C, strain NPR1, hits give low values
[53] = S. cerevisiae deletion strains, locus YNL207W, strain RIO2, hits give low values
[54] = S. cerevisiae deletion strains, locus YNL222W, strain SSU72, hits give low values
[55] = S. cerevisiae deletion strains, locus YNL307C, strain MCK1 (second series), hits give low values
[56] = S. cerevisiae deletion strains, locus YOL078W, strain AVO1, hits give low values
[57] = S. cerevisiae deletion strains, locus YOL136C, strain PFK27, hits give low values
[58] = S. cerevisiae deletion strains, locus YOR061W, strain CKA2, hits give low values
[59] = S. cerevisiae deletion strains, locus YOR119C, strain RIO1, hits give low values
[60] = S. cerevisiae deletion strains, locus YOR231W, strain MKK1, hits give low values
[61] = S. cerevisiae deletion strains, locus YOR329C, strain SCD5, hits give low values
[62] = S. cerevisiae deletion strains, locus YPL031C, strain PHO85, hits give low values
[63] = S. cerevisiae deletion strains, locus YPL153C, strain RAD53, hits give low values
[64] = S. cerevisiae deletion strains, locus YPL204W, strain HRR25, hits give low values
[65] = S. cerevisiae deletion strains, locus YPL209C, strain IPL1, hits give low values
[66] = S. cerevisiae deletion strains, locus YPL256C, strain CLN2, hits give low values
[67] = S. cerevisiae deletion strains, locus YPR025C, strain CCL1, hits give low values
[68] = S. cerevisiae deletion strains, locus YPR106W, strain ISR1, hits give low values
[69] = S. cerevisiae deletion strains, locus YPR111W, strain DBF20, hits give low values
[70] = S. cerevisiae deletion strains, strain NNK1, hits give low values
[71] = S. cerevisiae deletion strains, strain TSCII, hits give low values

CC(=O)OCc1ccc(/C=C(\C#N)S(=O)(=O)c2ccc(Cl)cc2)o1
normalized growth (S. cerevisiae deletion strains, locus YAL013W, strain DEP1, hits give low values): 1.01
normalized growth (S. cerevisiae deletion strains, locus YBR229C, strain ROT2, hits give low values): 1.01
normalized growth [1]: 1.01
normalized growth (S. cerevisiae deletion strains, locus YDR150W, strain NUM1, hits give low values): 1.06
normalized growth (S. cerevisiae deletion strains, locus YEL061C, strain CIN8, hits give low values): 1
normalized growth (S. cerevisiae deletion strains, locus YGR078C, strain PAC10, hits give low values): 1.01
normalized growth [2]: 0.923
normalized growth (S. cerevisiae deletion strains, locus YHR087W, strain rtc3, hits give low values): 0.983
normalized growth (S. cerevisiae deletion strains, locus YJR043C, strain POL32, hits give low values): 1.04
normalized growth (S. cerevisiae deletion strains, locus YJR075W, strain HOC1, hits give low values): 0.956
normalized growth (S. cerevisiae deletion strains, locus YKL190W, strain CNB1, hits give low values): 1.02
normalized growth (S. cerevisiae deletion strains, locus YLR039C, strain RIC1, hits give low values): 0.992
normalized growth (S. cerevisiae deletion strains, locus YLR058C, strain SHM2 (second series), hits give low values): 0.996
normalized growth (S. cerevisiae deletion strains, locus YLR085C, strain ARP6, hits give low values): 0.923
normalized growth (S. cerevisiae deletion strains, locus YLR262C, strain YPT6, hits give low values): 1.01
normalized growth (S. cerevisiae deletion strains, locus YML094W, strain GIM5, hits give low values): 0.993
normalized growth (S. cerevisiae deletion strains, locus YMR219W, strain ESC1, hits give low values): 0.993
normalized growth (S. cerevisiae deletion strains, locus YMR263W, strain SAP30, hits give low values): 1.06
normalized growth (S. cerevisiae deletion strains, locus YMR307W, strain GAS1, hits give low values): 0.869
normalized growth (S. cerevisiae deletion strains, locus YNL153C, strain GIM3, hits give low values): 1.03
normalized growth (S. cerevisiae deletion strains, locus YNL298W, strain CLA4 (second series), hits give low values): 1.01
normalized growth (S. cerevisiae deletion strains, locus YNL322C, strain KRE1, hits give low values): 0.985
normalized growth (S. cerevisiae deletion strains, locus YNR030W, strain Alg12, hits give low values): 0.985
normalized growth (S. cerevisiae deletion strains, locus YPL055C, strain LGE1, hits give low values): 1.13
normalized growth (S. cerevisiae deletion strains, locus YPL241C, strain CIN2, hits give low values): 0.98
normalized growth (S. cerevisiae deletion strains, locus YPR135W, strain CTF4, hits give low values): 0.966
normalized growth (S. cerevisiae strains, strain wild type, hits give low values): 1.02

N#C/C(=C\c1ccccc1Sc1ccc(Cl)cc1)S(=O)(=O)c1ccccn1
normalized growth [3]: 0.972
normalized growth [4]: 0.968
normalized growth [5]: 0.957
normalized growth [6]: 0.966
normalized growth [7]: 0.973
normalized growth [8]: 0.982
normalized growth [9]: 0.971
normalized growth [1]: 0.963
normalized growth [10]: 0.962
normalized growth [11]: 0.959
normalized growth [12]: 0.901
normalized growth [13]: 0.98
normalized growth [14]: 0.969
normalized growth [15]: 0.968
normalized growth [16]: 0.873
normalized growth [17]: 0.88
normalized growth [18]: 0.909
normalized growth [19]: 0.967
normalized growth [20]: 0.968
normalized growth [21]: 0.97
normalized growth [22]: 0.926
normalized growth [23]: 0.962
normalized growth [24]: 0.871
normalized growth [25]: 0.883
normalized growth [26]: 0.772
normalized growth [2]: 0.858
normalized growth [27]: 0.956
normalized growth [28]: 0.939
normalized growth [29]: 0.872
normalized growth [30]: 0.97
normalized growth [31]: 0.875
normalized growth [32]: 0.925
normalized growth [33]: 0.897
normalized growth [34]: 0.971
normalized growth [35]: 0.883
normalized growth [36]: 0.938
normalized growth [37]: 0.852
normalized growth [38]: 0.9
normalized growth [39]: 0.875
normalized growth [40]: 0.961
normalized growth [41]: 0.936
normalized growth [42]: 0.821 (active)
normalized growth [43]: 0.889
normalized growth [44]: 0.802
normalized growth [45]: 0.886
normalized growth [46]: 0.964
normalized growth [47]: 0.908
normalized growth [48]: 0.963
normalized growth [49]: 0.959
normalized growth [50]: 0.891
normalized growth [51]: 0.968
normalized growth [52]: 0.934
normalized growth [53]: 0.968
normalized growth [54]: 0.959
normalized growth [55]: 0.877
normalized growth [56]: 0.955
normalized growth [57]: 0.846
normalized growth [58]: 0.851
normalized growth [59]: 0.939
normalized growth [60]: 0.893
normalized growth [61]: 0.969
normalized growth [62]: 0.868
normalized growth [63]: 0.904
normalized growth [64]: 0.83
normalized growth [65]: 0.968
normalized growth [66]: 0.926
normalized growth [67]: 0.961
normalized growth [68]: 0.973
normalized growth [69]: 0.942
normalized growth [70]: 0.964
normalized growth [71]: 0.956

Cn1cncc1S(=O)(=O)/C(C#N)=C/c1ccccc1Sc1ccc(Cl)cc1
normalized growth [3]: 0.987
normalized growth [4]: 0.973
normalized growth [5]: 0.975
normalized growth [6]: 0.972
normalized growth [7]: 0.983
normalized growth [8]: 0.976
normalized growth [9]: 0.979
normalized growth [1]: 0.976
normalized growth [10]: 0.979
normalized growth [11]: 0.97
normalized growth [12]: 0.771
normalized growth [13]: 0.983
normalized growth [14]: 0.982
normalized growth [15]: 0.962
normalized growth [16]: 0.773
normalized growth [17]: 0.729
normalized growth [18]: 0.786
normalized growth [19]: 0.971
normalized growth [20]: 0.984
normalized growth [21]: 0.98
normalized growth [22]: 0.75 (active)
normalized growth [23]: 0.969
normalized growth [24]: 0.752
normalized growth [25]: 0.713
normalized growth [26]: 0.619
normalized growth [2]: 0.368 (active)
normalized growth [27]: 0.668
normalized growth [28]: 0.6 (active)
normalized growth [29]: 0.617
normalized growth [30]: 0.973
normalized growth [31]: 0.726
normalized growth [32]: 0.944
normalized growth [33]: 0.723
normalized growth [34]: 0.982
normalized growth [35]: 0.771
normalized growth [36]: 0.678
normalized growth [37]: 0.845
normalized growth [38]: 0.854
normalized growth [39]: 0.828
normalized growth [40]: 0.976
normalized growth [41]: 0.815
normalized growth [42]: 0.81 (active)
normalized growth [43]: 0.73 (active)
normalized growth [44]: 0.619 (active)
normalized growth [45]: 0.8
normalized growth [46]: 0.971
normalized growth [47]: 0.829
normalized growth [48]: 0.973
normalized growth [49]: 0.984
normalized growth [50]: 0.716
normalized growth [51]: 0.978
normalized growth [52]: 0.807
normalized growth [53]: 0.971
normalized growth [54]: 0.98
normalized growth [55]: 0.681
normalized growth [56]: 0.966
normalized growth [57]: 0.674 (active)
normalized growth [58]: 0.758
normalized growth [59]: 0.776
normalized growth [60]: 0.794
normalized growth [61]: 0.978
normalized growth [62]: 0.743
normalized growth [63]: 0.798
normalized growth [64]: 0.699
normalized growth [65]: 0.975
normalized growth [66]: 0.73 (active)
normalized growth [67]: 0.977
normalized growth [68]: 0.981
normalized growth [69]: 0.962
normalized growth [70]: 0.967
normalized growth [71]: 0.974
